The source of these data is PubChem BioAssay.

Molecules are shown by their SMILES. Calls of active or inactive are those of the source. Unless noted, how the calls were made is not given here.

The nature of assay [1]: HepG2 liver cancer cell viability effects, profiling panel, resazurin fluorescence, 24 h, PK04 Diversity Set (AID 1172). Further: test concentration not given here. The conditions noted are these: higher = more signal.
The nature of assay [2]: basal S. cerevisiae growth modulation, no modifier, primary screen, OD600, strain BY4716, 24 h, basal condition (AID 1173). As to conditions: OD600, 24 h, higher = more signal, called active from +8 up or from −8 down.
A short description of assay [3]: MM1S myeloma cell viability, profiling panel, resazurin fluorescence, basal, 24 h, PK04 Diversity Set (AID 1174).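 Further: MM1S multiple myeloma cell line; test concentration not given here.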 As to conditions: higher = more signal, called active from +8 up or from −8 down.
Assay [4] addresses Dihydroorotate dehydrogenase (quinone), mitochondrial (Plasmodium falciparum (isolate 3D7)) (UniProt Q08210). Nature of the assay: PfDHODH enzyme inhibitors, primary screen, biochemical, C-terminal His tag, absorbance 600 nm (AID 1175).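 Further: recombinant parasite enzyme with a five histidine tag at its C terminus; test concentration not given here.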 The conditions noted are these: DCIP absorbance 600 nm, higher = more signal, called active from +8 up or from −8 down.
Assay [5] can be described thus: P. aeruginosa biofilm formation inhibitors, primary screen, strain PAO1, LB-PBS medium, absorbance 600 nm (AID 1176). Further: test concentration not given here. The conditions noted are these: P. aeruginosa PAO1 growth/biofilm, A600, 12 h; higher = more signal.
Assay [6] is described as follows: S. cerevisiae RM11-1a growth modifiers, primary screen, strain RM11-1a, OD600, basal, 24 h (AID 1177).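 Further: cultures grown under basal conditions with no added stressor; test concentration not given here.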 The conditions noted are these: OD600, 24 h, higher = more signal, called active from +8 up or from −8 down.
The nature of assay [7]: E. coli acrAB mutant growth effects, primary screen, E. coli filamentation inducers, strain DRC39, OD650, 24 h (AID 1178).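 Further: growth measured as culture turbidity by optical density at 650 nm; test concentration not given here.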 The conditions noted are these: higher = more signal, called active from +8 up or from −8 down.
A short description of assay [8]: E. coli acrAB mutant growth effects, primary screen, E. coli filamentation inducers, strain DRC39, OD650, 48 h (AID 1179).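 Further: screen aims at cell division blockers that make cells filament.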 As to conditions: E. coli DRC39 delta-acrAB growth, higher = more signal, called active from +8 up or from −8 down.
Assay [9] in a line: RPMI8226 myeloma cell viability, profiling panel, resazurin fluorescence, basal, 24 h, PK04 Diversity Set (AID 1180).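 Further: RPMI8826 multiple myeloma cell line at 5000 cells per well; test concentration not given here.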 As to conditions: higher = more signal.
The target in assay [10] is E3 ubiquitin-protein ligase XIAP (Homo sapiens) (UniProt P98170). The assay can be described thus: XIAP binders, primary screen, biophysical, small-molecule microarray, fluorescence 635 nm (AID 1181).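 Further: score merges 667 nm emission and signal to noise over triplicate slides.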 The conditions noted are these: small-molecule microarray binding, higher = more signal.
Sequence of E3 ubiquitin-protein ligase XIAP (Homo sapiens) (P98170 whole entry, looked up): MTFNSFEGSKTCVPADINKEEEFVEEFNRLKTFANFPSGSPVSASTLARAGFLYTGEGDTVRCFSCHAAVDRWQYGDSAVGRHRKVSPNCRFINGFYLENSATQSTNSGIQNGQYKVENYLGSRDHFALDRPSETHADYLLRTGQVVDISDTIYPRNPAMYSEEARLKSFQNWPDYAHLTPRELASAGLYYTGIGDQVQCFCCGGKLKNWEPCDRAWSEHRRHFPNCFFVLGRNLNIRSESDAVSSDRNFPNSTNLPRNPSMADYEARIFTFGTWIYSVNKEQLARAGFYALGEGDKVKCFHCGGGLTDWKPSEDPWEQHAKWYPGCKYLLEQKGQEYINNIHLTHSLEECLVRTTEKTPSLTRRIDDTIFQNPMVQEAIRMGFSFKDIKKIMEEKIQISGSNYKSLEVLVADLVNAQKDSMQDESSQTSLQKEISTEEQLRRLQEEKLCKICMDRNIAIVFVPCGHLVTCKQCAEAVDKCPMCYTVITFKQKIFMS

Sequence of Dihydroorotate dehydrogenase (quinone), mitochondrial (Plasmodium falciparum (isolate 3D7)) (Q08210 whole entry, looked up): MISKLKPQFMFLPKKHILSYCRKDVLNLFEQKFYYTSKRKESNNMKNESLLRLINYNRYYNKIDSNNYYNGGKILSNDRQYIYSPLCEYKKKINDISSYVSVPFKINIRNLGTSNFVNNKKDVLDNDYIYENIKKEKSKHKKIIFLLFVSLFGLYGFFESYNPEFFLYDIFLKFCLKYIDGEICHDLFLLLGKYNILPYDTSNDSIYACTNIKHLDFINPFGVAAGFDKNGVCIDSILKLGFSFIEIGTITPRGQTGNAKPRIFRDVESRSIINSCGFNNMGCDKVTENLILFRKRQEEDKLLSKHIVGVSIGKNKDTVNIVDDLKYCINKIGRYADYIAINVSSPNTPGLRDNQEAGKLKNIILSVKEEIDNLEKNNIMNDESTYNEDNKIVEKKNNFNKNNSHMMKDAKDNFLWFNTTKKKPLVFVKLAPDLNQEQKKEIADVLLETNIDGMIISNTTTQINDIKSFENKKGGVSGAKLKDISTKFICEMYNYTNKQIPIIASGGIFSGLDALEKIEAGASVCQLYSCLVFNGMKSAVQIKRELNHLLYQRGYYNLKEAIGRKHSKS

As to `COc1ccc(C#Cc2ccc3c(c2)[C@]2(C(=O)N3)[C@H](C(=O)Nc3nc4ccccc4s3)[C@H]3C(=O)O[C@H](c4ccccc4)[C@H](c4ccccc4)N3[C@@H]2c2ccccc2OCCO)cc1`, the z-score in [1] was 0.154; in assay [2], 1.08 (inactive); in assay [3] it was 0.303 (inactive); in [5] it was 2.69 (inactive); in assay [6] it was 1.66 (inactive); in [7], 0.82 (inactive). The z-score is 0.413 (inactive) in [8] and 1.5 in assay [9]. Besides, the figures for the composite z-score in assay [4] and in assay [10] were -5.43 (inactive) and 0.0507, respectively.

Turning to `CC(C)(C)OC(=O)CC[C@]1(C(=O)N2CCCCC2)COC(c2ccc(OCCCO)cc2)=N1`, the z-score in assay [1] is 2.29; in [2], -1.31 (inactive); in [3], 0.619 (inactive); in [5], -1.17 (inactive); in assay [6], -0.398 (inactive); in assay [7] it was 0.134 (inactive). In addition, the z-score is 0.139 (inactive) in [8] and 1.41 in assay [9]. The composite z-score in assay [4] is -0.509 (inactive); in assay [10] it was 0.162.

On to `O=C1C2C=CC(C(O)C=Cc3ccc([N+](=O)[O-])cc3)N(Nc3ccccc3)C2C(=O)N1c1ccccc1` (stereo not given), for which the z-score in assay [1] is -0.392; in [2] it was -2.88 (inactive); in assay [3], -1.44 (inactive); in assay [5], 1.1 (inactive); in [6], -0.0358 (inactive); in assay [7], -0.125 (inactive). The z-score in assay [8] is 0.242 (inactive); in assay [9], 0.185. The composite z-score in [4] is -0.162 (inactive); in assay [10] it was -0.0103.

Consider `[N-]=[N+]=Nc1ccccc1C[C@@]1(C(=O)O)N=C(c2ccc(OCCCO)cc2)O[C@@H]1c1ccccc1N=[N+]=[N-]`, for which the z-score in assay [1] was 0.628; in assay [2] it was -2.04 (inactive); in assay [3], -0.988 (inactive); in assay [5], 0.879 (inactive); in assay [6] it was -1.23 (inactive); in [7], -0.258 (inactive). The z-score is -0.69 (inactive) in [8] and -0.955 in [9]. Also, the figures for the composite z-score in [4] and in assay [10] were -0.435 (inactive) and -0.0374, respectively.

Consider `CC1(C)C(=O)C(c2ccccc2)=C2CN3C(=O)N(CCc4ccccc4)C(=O)C3(Cc3ccc(F)cc3)C=C21` (stereo not given), for which the z-score is -1.03 in [1]; 0.664 (inactive) in [2]; -2.18 (inactive) in [3]; 0.563 (inactive) in [5]; 1.11 (inactive) in assay [6]; -0.687 (inactive) in [7]. Also, the z-score in assay [8] is -1.01 (inactive); in assay [9] it was -0.968. The composite z-score in assay [4] is -0.533 (inactive); in assay [10], -0.198.

As to `C=C[C@@H](C)[C@H](O)c1ccc(OCCO)cc1`, the z-score in assay [1] was 0.0075; in [2], -0.731 (inactive); in [3], 0.088 (inactive); in [5] it was 0.0852 (inactive); in assay [6], 0.164 (inactive); in assay [7] it was 1.02 (inactive). For the same compound, the z-score was 0.856 (inactive) in assay [8] and -0.127 in assay [9]. The composite z-score in assay [4] is -0.445 (inactive); in [10], -0.184.

As to `CC(C)[Si]1(C(C)C)OCc2cc(-c3ccc(-c4ccc(Cl)c(Cl)c4)o3)nc(CCc3ccccc3)c21`, the z-score in [1] is 0.822; in assay [2], -3.49 (inactive); in assay [3] it was -1.64 (inactive); in assay [5], 0.149 (inactive); in assay [6], -0.302 (inactive); in assay [7], 1.46 (inactive). The z-score in assay [8] was 0.643 (inactive); in [9], -0.0096. For the same compound, the composite z-score in [4] is 0.393 (inactive); in [10], -0.185.

Take `C=C(CCCC)C(=O)CC[C@H](OC(C)=O)c1ccc(OCCO)cc1`: the z-score in [1] is 0.574; in assay [2], -3.3 (inactive); in assay [3] it was -0.464 (inactive); in [5], 0.0022 (inactive); in assay [6], -2.33 (inactive); in [7], -0.0158 (inactive). Moreover, the z-score is 0.539 (inactive) in assay [8] and -0.939 in [9]. For the same compound, the composite z-score in assay [4] was -0.788 (inactive); in assay [10] it was 0.648.

In the case of `CN1C(=O)C2C=CC(C(O)c3cc(C(F)(F)F)cc(C(F)(F)F)c3)N(Nc3ccccc3)C2C1=O` (stereo not given), the z-score was -0.0075 in assay [1]; -2.64 (inactive) in assay [2]; -0.18 (inactive) in [3]; 0.214 (inactive) in [5]; -0.478 (inactive) in [6]; -0.732 (inactive) in assay [7]. The z-score is -0.556 (inactive) in [8] and 0.298 in assay [9]. Also, the composite z-score in [4] was -0.274 (inactive); in [10], 0.0641.

Consider `C=C(COC)/C(=C/C[C@@H](OC(=O)c1ccncc1)c1ccccc1OCCO)c1cc(C(=O)OC)ccc1OC`, for which the z-score was 0.106 in assay [1]; -1.35 (inactive) in assay [2]; -1.03 (inactive) in assay [3]; 0.825 (inactive) in [5]; 0.0248 (inactive) in assay [6]; 0.404 (inactive) in assay [7]. The values for the z-score in assay [8] and in [9] were 0.32 (inactive) and -1.35, respectively. For the same compound, the composite z-score in [4] was -4 (inactive); in assay [10], -0.211.

`COCCOC(=O)N1C(=O)[C@@]2(c3cc(C#CC4(O)CCCCCC4)ccc31)[C@H](C(=O)N1CCN(c3ncccn3)CC1)[C@H]1C(=O)O[C@H](c3ccccc3)[C@H](c3ccccc3)N1[C@@H]2c1ccccc1OCCO`: the z-score in [1] was 0.212; in [2], 2.67 (inactive); in [3] it was -0.194 (inactive); in assay [5], 2.12 (inactive); in assay [6] it was 3.05 (inactive); in [7] it was -0.322 (inactive). The values for the z-score in assay [8] and in assay [9] were -0.473 (inactive) and 0.177, respectively. Moreover, the composite z-score is 0.97 (inactive) in assay [4] and -0.068 in assay [10].

On to `CCOC(=O)C[C@H]1[C@H](OC(=O)c2cc3ccccc3oc2=O)[C@@H](NC(=O)c2ccc3ccccc3c2)c2cc(OCCCO)ccc2N1C(=O)Cc1ccc(OC)cc1`, for which the z-score was 0.98 in assay [1]; -0.399 (inactive) in assay [2]; -0.0697 (inactive) in assay [3]; -0.304 (inactive) in assay [5]; 0.0085 (inactive) in [6]; 0.406 (inactive) in [7]. Further, the results for the z-score in [8] and in assay [9] were -0.224 (inactive) and -0.137, respectively. Further, the composite z-score in [4] is 0.0533 (inactive); in assay [10], -0.169.

With `O=C1OCCC=C[C@H]2OC34C=CCN(c5ccc(Cl)cc5)C(=O)[C@H]3N(CCCCCCO)C(=O)[C@@H]4C12` (stereo not given in full), the z-score in [1] was 0.546; in [2] it was -0.247 (inactive); in assay [3], 1.35 (inactive); in assay [5], -0.786 (inactive); in assay [6], 0.311 (inactive); in [7] it was 1.38 (inactive). Further, the z-score in [8] is 1.74 (inactive); in [9] it was 1.23. Further, the composite z-score is -0.477 (inactive) in [4] and -0.474 in assay [10].
